Only some compounds are listed: those with a hit (about 11% of all), similar ones and a draw of the others.
Pf growth 96h – inhibits malaria parasite growth, 96 h. P. falciparum luciferase reporter growth, 96 h. Potency, µM (series often up to 28.7 µM), without a hit: at the top dose activity change, negative = inhibition, most hits filed as inhibitors. 6.9% of 320,000 active. AID 504834; note: % is set by controls: 0 for no effect and ±100 for the full control effect
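Delayed-death screen, second-generation endpoint: infected erythrocytes, 2% hematocrit, 0.05% parasitemia final; 96 hours at 37 C, 5% CO2; luciferase detection reagent; luminescence decrease equals reduced growth.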
Pf growth 48h – P. falciparum growth inhibition at 48 hours (one generation). AID 504832. 5.9% of 310,000 active. P. falciparum luciferase growth in erythrocytes, 48 h. Potency, µM (series often up to 28.7 µM), for the others: at the top dose activity change, negative = inhibition, actives largely listed as inhibitors; note: % is set by controls: 0 for no effect and ±100 for the full control effect
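Read-out is firefly luciferase luminescence from an integrated reporter in P. falciparum, so falling signal marks reduced parasite growth. Infected erythrocytes were at 2% hematocrit and 0.1% parasitemia (final) in Albumax-supplemented RPMI 1640.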
Sm TGR inh – blocks Schistosoma mansoni thioredoxin glutathione reductase; Q962Y6; 3% of 360,000 active; Potency, µM (series often up to 114 µM), without a hit: top-dose activity change, negative = inhibition, actives largely listed as inhibitors; purified TGR, DTNB reduction, TNB absorbance 405 nm; note: % is set by controls: 0 for no effect and ±100 for the full control effect; nearly all actives have a fitted effect of over 60% in size
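TGR 20 nM + NADPH 100 uM (dispensed conc.), cpd preinc 15 min RT; start with NADPH (500 uM addition) then DTNB (15 mM addition). Kinetic TNB absorbance, 405 nm filter. Four-parameter Hill fit across titration.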
NS1 function inh – blocks influenza NS1 protein function. Potency, µM (series often up to 46.1 µM), for inactives: at the top dose activity, positive = more growth. 0.4% of 270,000 active. AID 2326; calls by dose curve; note: actives are rising curves; nearly all actives have a fitted effect of over 50% in size
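A cell-based growth assay was used: compounds that relieve NS1-induced slow growth of budding yeast raise OD600. Assay medium was yeast nitrogen base with ammonium sulphate and -URA supplement, pH 6.0, with 2% galactose.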
AMA1 RON2 block – inhibitors of Plasmodium falciparum AMA1-RON2 interaction. AlphaScreen AMA1-biotinylated RON2 peptide binding. Potency, µM (top dose mostly 58.2 µM), inactives show at the highest dose activity change, negative = inhibition, most hits filed as inhibitors. 0.2% of 360,000 active. AID 720542;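 note: 0% = vehicle wells and -100% = peptide control; nearly all actives have a fitted effect of over 45% in size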
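AMA1 (3D7) with his tag at 25 nM final met compounds first, then biotinylated RON2 peptide at 25 nM; detection used donor plus acceptor beads, 10 µg/mL apiece, read by AlphaScreen after 30 min at room temperature.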
Starred values were filed as active, the others as inactive; i = inactive; ? = inconclusive; . = no result given; [ ] = remark or other dose. Unless noted, calls come from the whole dose curve; as a rule, active = well fitted curve in the direction sought with a large enough effect; inconclusive = small, poorly fitted or top-dose-only effect, or another doubt; inactive = no such curve, though single readings can be large; an effect the other way counts as inactive or inconclusive. Potency is the fitted concentration of half-maximal effect.

SMILES	Pf growth 96h	Pf growth 48h	Sm TGR inh	NS1 function inh	AMA1 RON2 block
CCN(c1ccccc1)S(=O)(=O)c1nnc(NC(=O)C(C)Oc2ccccc2)s1 (centres undefined)	.	.	4.0%	.	.
O=C(NCc1ccccc1)C1CCN(S(=O)(=O)c2ccc(N3CCCC3=O)cc2)CC1	14.7µM*	?	2.8%	15.6%	0.3%
CCOC(=O)c1c(/N=C/c2cccc(C)c2O)sc2c1CCN(C)C2	1.65µM*	?	-18.6%	2.8%	-18.2%
CCN(CC)CCNC(=O)CNC(=S)N(CCCN1CCOCC1)Cc1cccs1	1.65µM*	0.0%	9.6%	-0.5%	1.8%
COc1cc2c(cc1OC)C1(CCCC1)CNC2c1cccc([N+](=O)[O-])c1 (centres undefined)	3.29µM*	?	?	-0.7%	-20.2%
CCOC(=O)c1cnc2ccccc2c1Nc1ccc(C(=O)O)cc1	?	?	47.8%	0.9%	-27.1%
CCN1C(=O)/C(=C/C=C2\N(CC)c3cc(S(=O)(=O)N(C)C)ccc3N2c2ccccc2)SC1=S	13.1µM*	?	-5.4%	2.7%	-6.0%
CC(=O)c1ccccc1NC(=O)COC(=O)/C(=C/c1ccccc1)n1nnnc1C	2.08µM*	5.86µM*	?	-13.7%	-16.2%
CCCN(CC(=O)Nc1cccc(Br)c1)CC(=O)Nc1ccc(F)c(F)c1F	3.7µM*	?	-0.3%	-9.9%	43.9%
Cn1cccc1C(C(=O)NC1CCCCC1)N(C(=O)Cc1cccs1)c1ccc2c(c1)OCO2 (centres undefined)	?	?	-9.5%	-2.8%	4.6%
O=S(=O)(c1ccc(Br)cc1)c1nc(-c2ccccc2)oc1NCCN1CCOCC1	9.28µM*	?	-5.3%	2.2%	-16.5%
CN(CC(=O)Nc1ccc(Cl)c(Cl)c1)C(=O)C1CCC1	.	.	.	.	-2.9%
CCC(CO)Oc1cc(NC(=O)Cc2ccccc2F)c2ncn(C(C)C)c2c1 (centres undefined)	.	.	.	.	-0.7%
CCOc1ccc(/C=N/NC(=O)c2ccc(O)cc2)cc1CN1CC2CC(C1)c1cccc(=O)n1C2 (centres undefined)	?	?	-7.4%	.	-2.3%
COc1ccc(-c2cc(C(=O)OCC(=O)N3CCCC3)c3ccccc3n2)cc1	.	-1.1%	-5.8%	-35.8%	14.4%
Cc1ccsc1C=Nc1ccc(O)cc1	16.5%	?	17.8µM*	26.8%	22.9%
COc1ccc(-n2nc(C(=O)NCC(=O)N3CC(C)CC(C)C3)c3ccccc3c2=O)cc1OC (centres undefined)	1.65µM*	5.86µM*	-7.8%	1.9%	0.6%
COc1ccc(C(CNC(=O)Cc2ccc(Cl)cc2)N2CCOCC2)cc1 (centres undefined)	.	.	-10.6%	.	.
Cn1c(C(=O)N2CCN(c3ccc(F)cc3)CC2)cc2c(=O)n(C)c3ccccc3c21	.	.	.	-49.9%	.
Brc1ccc(CSc2ccc3nnc(-c4ccccn4)n3n2)cc1	2.94µM*	2.62µM*	11.1%	.	-16.8%
CCCCCNc1nc2c(-c3ccccc3)nnn2c2ccccc12	.	.	3.6%	.	.
Nc1ncnc2c1ncn2[C@H]1O[C@@H](CO)[C@@H](O)[C@H]1N	.	.	.	-2.0%	.
O=[N+]([O-])c1cccnc1Oc1ccc(F)cc1	?	9.1%	8.4%	4.8%	10.0%
Cc1ccccc1C(=O)NCCc1nnc(SCC(=O)Nc2nc(-c3ccccc3)cs2)n1C	13.1µM*	-3.5%	-12.6%	17.0%	0.9%
COc1cc(/C=N/n2c(-c3cc(C)[nH]n3)n[nH]c2=S)cc(OC)c1O	-8.8%	-7.4%	-3.4%	4.0%	91.5%
SMILES	Pf growth 96h	Pf growth 48h	Sm TGR inh	NS1 function inh	AMA1 RON2 block
Cc1ccc(O)c(C2=NNC(O)(C(F)(F)F)C2)c1 (centres undefined)	.	13.1µM*	2.0%	-11.8%	57.7%
Cc1cccc(C)c1NC(=O)CSc1nnc(-c2ccncc2)n1Cc1ccco1	12.8%	.	8.1%[11.4 µM]	-1.2%	2.5%
COc1ccc(N(CC(=O)N2CCN(c3ccccc3)CC2)S(=O)(=O)c2c(C)noc2C)cc1	-27.8%	.	5.2%	-19.7%	-4.8%
CSc1nnc(C)c(=O)n1COC(=O)c1ccc([N+](=O)[O-])cc1	31.9%	5.2%	?	.	-5.1%
Cc1cc(Oc2cnn(C(C)(C)C)c(=O)c2Cl)cc(C(C)C)c1	8.28µM*	11.7µM*	2.3%	?	6.2%
CCc1ccc(CNC(=O)c2c3c(nc4ccccc24)C(=O)N(C2CCCCC2)C3)cc1	.	.	-15.5%	.	.
COc1cc(/C=C2\CCCc3c2nc2ccccc2c3C(=O)O)cc(OC)c1O	4.1%	-2.2%	20µM*	-0.4%	2.3%
COc1ccc(C(=O)Nc2ccc(C(=O)N3CCC(C)CC3)cc2)cc1OC	2.62µM*	?	6.6%	-3.8%	4.6%
Nc1nonc1C(=O)NCCNCc1ccccc1F	.	.	1.0%	.	.
COc1cc(CNc2ccccc2)c([N+](=O)[O-])cc1OC	i	13.1µM*	-9.3%	-0.1%	?
COc1cc2c(cc1OC)CN(CC(=O)Nc1ccc(C)c(C)c1)CC2	?	?	-7.2%	-5.4%	-1.1%
CCn1c(=O)c2cc(C(=O)N(C)c3cc(C)ccc3OC)sc2c2ccccc21	?	13.1µM*	4.2%	3.5%	0.0%
CC(NC(=O)COC(=O)c1cccnc1Cl)C12CC3CC(CC(C3)C1)C2 (centres undefined)	.	.	.	.	3.1%
COC(=O)c1ccc(CSc2ccc3nnc(-c4ccccn4)n3n2)o1	10.4µM*	?	39.8µM*	-8.7%	-1.6%
O=C(NCc1ccccn1)C(=O)NCC1OCCCN1S(=O)(=O)c1cc(F)ccc1F (centres undefined)	13.1%	5.7%	4.2%	-2.2%	31.4%
CCOc1ccc(N2C(=O)CC(N(Cc3ccco3)C(=O)CC)C2=O)cc1 (centres undefined)	?	-1.7%	.	-1.1%	2.9%
Cc1ccccc1NC(=O)Cn1c(=O)n(CCC(=O)N2CCc3ccccc3C2)c(=O)c2ccccc21	.	.	-1.4%	.	.
CC12CCC3C(CCC4=C(O)C(=O)CCC43C)C1CCC2=O (centres undefined)	.	.	.	-2.1%	.
c1ccc2c(-c3c[nH]c4ccccc34)c3ccccc3nc2c1	3.7µM*	?	-7.7%	-11.8%	8.0%
COC(=O)C1=C(C)NC(C)=C(C(=O)OC)C1c1ccc(-c2cccc(Cl)c2Cl)o1	?	?	?	21.2%	-4.2%
CCOC(=O)c1c(C)oc2ncnc(N3CCN(c4ccccc4)CC3)c12	.	.	-3.2%	.	.
OC(CNCCc1ccc(Cl)cc1)COc1ccc2ccccc2c1 (centres undefined)	19.5%	-2.8%	6.1%	2.8%	4.4%

From PubChem
